# In PubChem BioAssay (EPA / NIEHS):
# Where “and” joins values, the source holds several entries; their conditions need not be identical. Equal entries are not always repeated. A structure can be active in one record and inactive in another. Calls of active or inactive are those of the source. Rule for the calls: active = hit-call score of the fitted dose curve at least 0.9, where 1 is the maximum; inactive = score below 0.9.
# Assay: BSK_3C_VCAM1: BioMAP Diversity Plus: 3C Assay for Vascular cell adhesion molecule 1 (VCAM1) Biomarker Activity (AID 2282999)
# Details: BioMAP 3C HUVEC, VCAM1 ELISA, cytokine-stimulated; actives raise or lower the signal
# Protocol: BSK_3C is a cell-based, multiplexed-readout assay that uses umbilical vein endothelium, a human vascular primary cell, with measurements taken at 24 hours after chemical dosing in a 96-well plate.BSK_3C_VCAM1 is an assay component measured in the BSK_3C assay. It measures VCAM-1 antibody related to regulation of gene expression using ELISA technology.Data from the assay component BSK_3C_VCAM1 was analyzed into 1 assay endpoint. This assay endpoint, BSK_3C_VCAM1, was analyzed with bidirectional fitting relative to DMSO as the negative control and baseline of activity. Using a type of binding reporter, gain or loss-of-signal activity can be used to understand changes in the signaling as they relate to the gene VCAM1. Furthermore, this assay endpoint can be referred to as a primary readout, because this assay has produced multiple assay endpoints where this one serves a signaling function. To generalize the intended target to other relatable targets, this assay endpoint is annotated to the cell adhesion molecules intended target family, where the subfamily is Immunoglobulin CAM.
# The levels of cell surface (or secreted, indicated by the prefix "s") biomarker endpoints were measured by ELISA. Overt cytotoxicity to cells in confluent adherent cultures (all systems other than the BT system) was assessed by measuring total protein levels using sulforhodamine B (SRB) staining in parallel cultures at the time of biomarker measurements, indicated as SRB endpoints. For proliferation assays for adherent cell types, individual cell types are cultured at sub-confluence and relative cell numbers quantified by SRB staining at time points optimized for each system (48 h: 3C and CASM3C systems; 72 h: BT and HDF3CGF systems; 96 h: SAg system). SRB was performed by staining cells with 0.1% SRB after fixation with 10% TCA and reading wells at 560 nm.Viability and proliferation of PBMC (T cells) was quantified by Alamar Blue reduction for the SAg and BT systems. For PBMC viability (referred to as PBMC Cytotoxicity within the assay endpoint names), cells were plated (75,000/well in a 96-well plate) and then chemical samples added for 1 h before addition of activators, SEB and TSST-1 (20 ng/mL final concentration each). Cells were incubated for 90 h. Then, Alamar Blue (20 uL/well) (Invitrogen, Cat DAL1100) was added for 6 h, and the plates were read with a fluorescence microplate reader at 546/580 nm (excitation/emission). For PBMC proliferation, cells were plated and activated as above but incubated for only 16 h prior to addition of Alamar Blue. Plates were read after 6 h.
Structure (SMILES),outcome,AC50
CCC(C)(CC)c1cc(NC(=O)c2c(OC)cccc2OC)on1,inactive,–
C=CC(N)=O,inactive,–
CCCCCCCCCC[N+](C)(C)CCCCCCCCCC,–,6.12 µM (active)
CC(C)(c1ccccc1)c1ccc(O)cc1,–,32.9 µM (active)
CCCN(CCC)N=O,inactive,–
CCC(C)c1cc([N+](=O)[O-])cc([N+](=O)[O-])c1O (stereo not given),–,8.86 µM (active)
Clc1ccc(C(c2ccccc2Cl)C(Cl)(Cl)Cl)cc1 (stereo not given),–,21 µM (active)
C[C@]12CCC(=O)C=C1CC[C@@H]1[C@@H]2CC[C@@]2(C)[C@H]1CC[C@]2(C)O,inactive,–
ClC1=C(Cl)[C@]2(Cl)[C@@H]3[C@@H]4C[C@@H]([C@H]5O[C@@H]45)[C@@H]3[C@@]1(Cl)C2(Cl)Cl,inactive,–
O=C(O)C(F)(F)C(F)(F)C(F)(F)C(F)(F)C(F)(F)C(F)(F)C(F)(F)C(F)(F)F,inactive,49.5 µM (active) and 30 µM (active)
CC(C)(O)C(=O)Nc1ccc([N+](=O)[O-])c(C(F)(F)F)c1,inactive,–
Oc1ccc(Cl)cc1Cl,inactive,–
Clc1ccc(Cl)cc1,inactive,–
CCC(=O)O[C@H]1CC[C@H]2[C@@H]3CCC4=CC(=O)CC[C@]4(C)[C@H]3CC[C@]12C,–,35.6 µM (active)
O=C(O)C(F)(F)C(F)(F)C(F)(F)C(F)(F)C(F)(F)C(F)(F)C(F)(F)C(F)(F)C(F)(F)F,inactive,56.8 µM (active) and 53.1 µM (active)
O=S(=O)(O)C(F)(F)C(F)(F)C(F)(F)C(F)(F)F,inactive,–
CCCCCCCCOC(=O)c1ccccc1C(=O)OCCCCCCCC,inactive,–
O=NN(c1ccccc1)c1ccccc1,inactive,–
O=C(NC(=O)c1c(F)cccc1F)Nc1cc(Cl)c(OC(F)(F)C(F)F)c(Cl)c1,inactive,–

Structure (SMILES),outcome,AC50
ClC1=C(Cl)[C@]2(Cl)[C@@H]3[C@H]4C[C@H]([C@@H]5O[C@H]45)[C@@H]3[C@@]1(Cl)C2(Cl)Cl,inactive,–
Sc1ccccc1,inactive,–
CCOP(=S)(OCC)SCSC(C)(C)C,inactive,–
Cc1cccc([N+](=O)[O-])c1,inactive,–
O=C(NC(=O)c1cc(F)c(F)cc1Cl)Nc1cc(F)ccc1N1CCC(C(=O)O)CC1,inactive,–
COS(=O)(=O)OC,inactive,–
Cc1ccccc1[N+](=O)[O-],inactive,–
CC1=C2C[C@H]3[C@@H](CC=C4C[C@@H](O)CC[C@@]43C)[C@@H]2CC[C@]12O[C@@H]1C[C@H](C)CN[C@H]1[C@H]2C,inactive,–
CCCCCCOC(=O)c1ccccc1C(=O)OCCCCCC,inactive,–
N#Cc1ccc(N(CC(N)=O)CC(F)(F)F)cc1C(F)(F)F,inactive,–
Oc1c(Cl)c(Cl)c(Cl)c(Cl)c1Cl,–,10.2 µM (active) and 32.3 µM (active)
CCNc1nc(NC(C)C)nc(SC)n1,inactive,–
ClC(Cl)=C(c1ccc(Cl)cc1)c1ccc(Cl)cc1,–,31.3 µM (active)
Cc1cc(O)ccc1Cl,inactive,–
CC#Cc1cc(C)nc(Nc2ccccc2)n1,inactive,–
Cc1ccc(O)c(C)c1,inactive,–
c1ccc(-c2ccccc2)cc1,inactive,–
C[C@]12CCC(=O)C=C1CC[C@@H]1[C@@H]2CC[C@]2(C)C(=O)CC[C@@H]12,inactive,–
CC(C)C(=O)OCC(C)(C)C(OC(=O)C(C)C)C(C)C (stereo not given),inactive,–
